# According to the supplement of paper PMC11732987, “Enantioselective OTUD7B fragment discovery through chemoproteomics screening and high-throughput optimisation” (Communications Chemistry, 2025):
# Values without a mark were called inactive.
# Key:
# Test in all cases: log2 ratio of Biotin-Ahx-Ub-VS probe labelling (fragment/DMSO); higher = less target engagement (more negative = stronger competition), active = hit call of the paper (q ≤ 0.05, log2 ratio ≤ -1)
# Details in all cases: compound concentration: 200 uM; treatment time: 3 h
# OTUD6B = molecular target: T1, OTUD6B (UniProt Q8N6M0)
# T1 sequence (whole entry): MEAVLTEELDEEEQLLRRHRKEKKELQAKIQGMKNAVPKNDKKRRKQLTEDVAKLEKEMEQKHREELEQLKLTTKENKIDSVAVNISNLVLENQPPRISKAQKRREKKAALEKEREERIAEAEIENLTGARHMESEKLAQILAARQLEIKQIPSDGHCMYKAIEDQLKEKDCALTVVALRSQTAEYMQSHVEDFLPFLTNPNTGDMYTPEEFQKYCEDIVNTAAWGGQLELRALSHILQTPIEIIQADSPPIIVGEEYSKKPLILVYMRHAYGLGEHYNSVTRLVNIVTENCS
# Method in brief: (§1)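 HEK293T lysate (495 µg per sample, in Tris/CHAPS/IGEPAL buffer with protease inhibitors) was exposed in triplicate for 3 h to fragment at 200 µM or to vehicle, then to Biotin-Ahx-Ub-VS at 0.5 µM final for 1 h. Labelled DUBs were enriched on NeutrAvidin, digested with LysC and trypsin, and analysed by diaPASEF LC-MS/MS. Spectronaut label-free quantities were normalised to the global median, and values are average log2 ratios of fragment over vehicle from an unpaired t-test. Only proteins with ≥2 unique peptides were used.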
# OTUD7B = molecular target: T2, OTUD7B (UniProt Q6GQQ9)
# T2 sequence (whole entry): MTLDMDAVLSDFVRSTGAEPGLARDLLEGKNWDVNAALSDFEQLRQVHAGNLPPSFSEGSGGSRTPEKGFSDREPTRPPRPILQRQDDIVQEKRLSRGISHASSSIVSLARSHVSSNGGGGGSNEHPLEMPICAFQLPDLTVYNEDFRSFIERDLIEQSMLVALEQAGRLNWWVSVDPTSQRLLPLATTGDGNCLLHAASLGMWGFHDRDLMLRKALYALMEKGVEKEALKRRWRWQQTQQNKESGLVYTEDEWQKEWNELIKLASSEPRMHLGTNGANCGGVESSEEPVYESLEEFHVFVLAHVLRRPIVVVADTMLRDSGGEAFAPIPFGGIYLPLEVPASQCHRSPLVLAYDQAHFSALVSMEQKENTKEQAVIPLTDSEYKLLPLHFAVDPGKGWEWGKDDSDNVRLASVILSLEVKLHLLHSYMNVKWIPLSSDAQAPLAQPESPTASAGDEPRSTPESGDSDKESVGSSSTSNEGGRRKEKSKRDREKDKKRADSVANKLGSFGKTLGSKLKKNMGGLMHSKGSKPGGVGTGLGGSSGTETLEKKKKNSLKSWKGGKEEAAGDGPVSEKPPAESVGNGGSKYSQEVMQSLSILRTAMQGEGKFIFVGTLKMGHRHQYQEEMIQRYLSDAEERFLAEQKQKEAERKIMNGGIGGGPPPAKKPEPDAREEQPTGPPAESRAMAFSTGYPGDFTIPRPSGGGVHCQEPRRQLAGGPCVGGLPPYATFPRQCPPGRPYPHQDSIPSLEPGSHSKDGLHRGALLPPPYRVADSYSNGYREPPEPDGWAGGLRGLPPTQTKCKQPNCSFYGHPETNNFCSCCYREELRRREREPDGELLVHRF
# Method in brief: as §1
# PRPF8 = PRPF8 (UniProt Q6P2Q9)
# Method in brief: as §1
# PSMD7 = molecular target: T3, PSMD7 (UniProt P51665)
# T3 sequence (whole entry): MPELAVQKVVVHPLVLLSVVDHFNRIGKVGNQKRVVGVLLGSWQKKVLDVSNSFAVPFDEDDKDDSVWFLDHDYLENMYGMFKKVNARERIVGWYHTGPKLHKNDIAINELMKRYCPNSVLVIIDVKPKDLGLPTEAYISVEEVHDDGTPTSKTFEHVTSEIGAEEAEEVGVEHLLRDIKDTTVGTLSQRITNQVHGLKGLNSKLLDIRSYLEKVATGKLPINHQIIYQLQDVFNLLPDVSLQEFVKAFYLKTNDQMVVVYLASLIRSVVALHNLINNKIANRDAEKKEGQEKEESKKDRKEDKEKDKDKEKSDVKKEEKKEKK
# Method in brief: as §1
# UCHL1 = UCHL1 (UniProt P09936)
# Sequence of UCHL1 (P09936 whole entry, looked up): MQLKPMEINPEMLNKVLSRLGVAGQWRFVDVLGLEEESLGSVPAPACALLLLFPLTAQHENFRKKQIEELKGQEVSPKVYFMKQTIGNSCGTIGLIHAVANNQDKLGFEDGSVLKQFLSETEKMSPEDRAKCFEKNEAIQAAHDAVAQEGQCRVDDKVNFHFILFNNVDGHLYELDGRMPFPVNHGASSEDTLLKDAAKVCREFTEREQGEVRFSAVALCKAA
# Method in brief: as §1
# UCHL3 = molecular target: T4, UCHL3 (UniProt P15374)
# T4 sequence (whole entry): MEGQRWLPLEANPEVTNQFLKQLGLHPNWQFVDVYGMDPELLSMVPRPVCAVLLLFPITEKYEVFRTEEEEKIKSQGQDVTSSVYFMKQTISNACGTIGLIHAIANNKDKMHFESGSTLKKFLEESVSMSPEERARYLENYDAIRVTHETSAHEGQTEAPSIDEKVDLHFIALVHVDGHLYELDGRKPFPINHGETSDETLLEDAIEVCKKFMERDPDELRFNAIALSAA
# Method in brief: as §1
# UCHL5 = molecular target: T5, UCHL5 (UniProt Q9Y5K5)
# T5 sequence (whole entry): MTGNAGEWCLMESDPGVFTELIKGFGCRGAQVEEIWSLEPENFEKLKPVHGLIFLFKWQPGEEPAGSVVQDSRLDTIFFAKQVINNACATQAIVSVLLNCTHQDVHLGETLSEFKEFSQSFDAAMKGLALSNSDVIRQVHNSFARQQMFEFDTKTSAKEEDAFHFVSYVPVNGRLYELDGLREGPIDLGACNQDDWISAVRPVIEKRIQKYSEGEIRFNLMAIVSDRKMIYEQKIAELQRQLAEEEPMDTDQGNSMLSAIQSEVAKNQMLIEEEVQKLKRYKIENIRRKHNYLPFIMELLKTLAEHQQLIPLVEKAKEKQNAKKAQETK
# Method in brief: as §1
# USP10 = USP10 (UniProt Q14694)
# Sequence of USP10 (Q14694 whole entry): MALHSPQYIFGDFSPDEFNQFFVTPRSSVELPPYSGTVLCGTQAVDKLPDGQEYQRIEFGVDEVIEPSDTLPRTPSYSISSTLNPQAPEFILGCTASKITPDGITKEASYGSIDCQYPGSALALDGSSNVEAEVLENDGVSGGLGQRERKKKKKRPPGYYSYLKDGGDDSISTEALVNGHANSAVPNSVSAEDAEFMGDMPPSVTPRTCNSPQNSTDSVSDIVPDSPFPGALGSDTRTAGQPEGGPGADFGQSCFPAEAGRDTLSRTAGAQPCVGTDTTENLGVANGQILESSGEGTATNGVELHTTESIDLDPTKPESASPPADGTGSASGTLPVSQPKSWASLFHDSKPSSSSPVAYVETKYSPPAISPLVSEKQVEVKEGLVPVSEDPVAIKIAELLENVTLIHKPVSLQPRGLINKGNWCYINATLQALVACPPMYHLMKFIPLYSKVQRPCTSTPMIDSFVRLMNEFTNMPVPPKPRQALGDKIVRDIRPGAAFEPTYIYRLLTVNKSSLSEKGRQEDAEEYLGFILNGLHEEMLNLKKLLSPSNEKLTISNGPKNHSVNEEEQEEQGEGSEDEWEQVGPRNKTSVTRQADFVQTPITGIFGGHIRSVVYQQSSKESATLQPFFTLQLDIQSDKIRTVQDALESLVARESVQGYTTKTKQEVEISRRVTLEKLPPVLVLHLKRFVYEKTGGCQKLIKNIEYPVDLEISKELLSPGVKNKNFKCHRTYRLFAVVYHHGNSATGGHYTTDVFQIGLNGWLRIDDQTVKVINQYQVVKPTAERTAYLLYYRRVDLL
# Method in brief: as §1
# USP15 = molecular target: T6, USP15 (UniProt Q9Y4E8)
# T6 sequence (whole entry): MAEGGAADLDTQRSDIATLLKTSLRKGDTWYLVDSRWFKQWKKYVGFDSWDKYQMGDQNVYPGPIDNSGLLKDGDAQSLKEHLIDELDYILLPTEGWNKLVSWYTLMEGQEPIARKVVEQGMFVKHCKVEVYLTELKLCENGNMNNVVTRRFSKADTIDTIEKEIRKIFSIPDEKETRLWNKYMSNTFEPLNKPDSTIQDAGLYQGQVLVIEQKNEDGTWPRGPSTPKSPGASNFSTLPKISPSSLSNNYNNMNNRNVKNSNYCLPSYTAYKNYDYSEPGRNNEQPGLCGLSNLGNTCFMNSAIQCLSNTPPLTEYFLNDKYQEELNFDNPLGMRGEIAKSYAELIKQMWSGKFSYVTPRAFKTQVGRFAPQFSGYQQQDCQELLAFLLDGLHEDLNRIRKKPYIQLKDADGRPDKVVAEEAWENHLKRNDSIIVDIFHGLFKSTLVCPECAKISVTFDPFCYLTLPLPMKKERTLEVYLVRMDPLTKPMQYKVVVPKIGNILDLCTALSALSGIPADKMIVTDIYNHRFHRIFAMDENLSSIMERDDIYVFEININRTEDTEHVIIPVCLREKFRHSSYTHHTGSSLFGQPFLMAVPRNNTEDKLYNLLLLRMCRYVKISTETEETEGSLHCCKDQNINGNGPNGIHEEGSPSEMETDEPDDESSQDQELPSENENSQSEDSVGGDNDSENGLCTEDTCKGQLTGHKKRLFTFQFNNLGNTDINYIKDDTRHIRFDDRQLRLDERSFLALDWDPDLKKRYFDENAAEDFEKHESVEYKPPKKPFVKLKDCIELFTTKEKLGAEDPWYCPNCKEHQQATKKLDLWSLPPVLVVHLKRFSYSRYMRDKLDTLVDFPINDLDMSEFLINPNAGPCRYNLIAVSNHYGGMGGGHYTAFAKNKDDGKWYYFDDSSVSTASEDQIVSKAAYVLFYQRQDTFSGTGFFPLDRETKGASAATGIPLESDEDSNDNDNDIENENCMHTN
# Method in brief: as §1
# USP16 = USP16 (UniProt Q9Y5T5)
# Sequence of USP16 (Q9Y5T5 whole entry, looked up): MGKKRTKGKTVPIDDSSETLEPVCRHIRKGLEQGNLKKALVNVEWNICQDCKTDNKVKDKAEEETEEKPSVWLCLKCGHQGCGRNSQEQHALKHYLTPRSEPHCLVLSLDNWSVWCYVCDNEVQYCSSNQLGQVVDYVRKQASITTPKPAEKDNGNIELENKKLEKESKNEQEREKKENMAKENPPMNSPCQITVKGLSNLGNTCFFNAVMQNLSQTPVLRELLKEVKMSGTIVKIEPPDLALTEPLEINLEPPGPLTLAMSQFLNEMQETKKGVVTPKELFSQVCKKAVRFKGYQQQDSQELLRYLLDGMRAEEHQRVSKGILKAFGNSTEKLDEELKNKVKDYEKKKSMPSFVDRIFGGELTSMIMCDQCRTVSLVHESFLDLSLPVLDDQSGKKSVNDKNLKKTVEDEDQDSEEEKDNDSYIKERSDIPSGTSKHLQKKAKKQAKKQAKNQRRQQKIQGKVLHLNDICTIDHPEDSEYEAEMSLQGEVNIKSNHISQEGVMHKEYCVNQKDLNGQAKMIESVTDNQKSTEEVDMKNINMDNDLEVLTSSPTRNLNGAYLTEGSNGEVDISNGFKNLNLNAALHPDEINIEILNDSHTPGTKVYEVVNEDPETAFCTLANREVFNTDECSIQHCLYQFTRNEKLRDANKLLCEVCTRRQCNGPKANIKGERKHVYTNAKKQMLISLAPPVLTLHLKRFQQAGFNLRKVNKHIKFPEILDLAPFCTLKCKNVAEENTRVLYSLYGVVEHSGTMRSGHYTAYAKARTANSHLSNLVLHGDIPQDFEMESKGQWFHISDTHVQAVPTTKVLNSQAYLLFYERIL
# Method in brief: as §1
smiles,measurement,setting,value
O=C(CCl)N1CCC(C(=O)N2CCCC2)CC1,log2 ratio of Biotin-Ahx-Ub-VS probe labelling,OTUD6B,-0.427
same,log2 ratio of Biotin-Ahx-Ub-VS probe labelling,OTUD7B,-0.121
same,log2 ratio of Biotin-Ahx-Ub-VS probe labelling,PRPF8,0.0985
same,log2 ratio of Biotin-Ahx-Ub-VS probe labelling,PSMD7,0.0529
same,log2 ratio of Biotin-Ahx-Ub-VS probe labelling,UCHL1,-1.3 (active)
same,log2 ratio of Biotin-Ahx-Ub-VS probe labelling,UCHL3,0.284
same,log2 ratio of Biotin-Ahx-Ub-VS probe labelling,UCHL5,0.037
same,log2 ratio of Biotin-Ahx-Ub-VS probe labelling,USP10,-0.257
same,log2 ratio of Biotin-Ahx-Ub-VS probe labelling,USP15,-0.395
same,log2 ratio of Biotin-Ahx-Ub-VS probe labelling,USP16,-0.362
